Compounds with a hit are over-represented: about 2.7% of the library has one in this group of screens.
MPTP inh: mitochondrial permeability transition pore inhibitors, primary screen, biochemical, isolated mouse mitochondria, absorbance; Ca2+ swelling absorbance, 30 min; inhibition, % at 10 µM; 360,000 tested, 1.4% active; AID 602449, 2012;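 active = inhibition of 50% or more, scaled per plate between neutral and stimulator controls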
aDG glyco act: activators of alpha-DG glycosylation, primary screen, uHTS, Pro5-aDG cells, AlphaScreen; alpha-DG glycosylation AlphaScreen (IIH6); 0% Pro5, 100% B10-LARGE cell signal; activation, % at 10 µM; 360,000 tested, 0.22% active; AID 624168, 2012;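 active = activation of at least 8% versus controls, or a plate z-score of at least 8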;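 note: Pro5 are CHO cells carrying HIG-tagged alpha-DG that lacks glycosylation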
NadD block: inhibitors of S. aureus NadD, primary screen, biochemical, colorimetric, uHTS | inhibition, % at 20 µM | AID 602399, 2012 | purified NadD enzyme, colorimetric absorbance read-out | 360,000 tested, 0.78% active; in the data active = inhibition above about 26%
TAG inh: inhibitors of triacylglycerol accumulation, primary screen, cell-based, uHTS, fluorescence, H9c2. inhibition, % at 12.5 µM. H9c2 cells, Nile Red lipid (TAG) fluorescence; cells loaded with 200 µM oleic acid. 230,000 tested, 0.66% active;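 active = pattern-corrected inhibition of lipid staining of at least 50% with the nuclear-stain viability signal not falling by more than 50%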
MPTP counter: fluorescence retest of MPTP screen hits in isolated mitochondria, single concentration; shares compounds with MPTP inh; membrane potential, Rhodamine 123 fluorescence; inhibition, % at 10 µM; 5,000 tested, 78% active; AID 624504, 2012; in the data active = inhibition above about 22%
MPTP abs DR: mitochondrial permeability transition pore inhibitors, dose response, biochemical, absorbance, uHTS hits. IC50, µM. shares compounds with MPTP inh. isolated mitochondria swelling. 780 tested, 58% active; in the data active = IC50 below about 20 µM
MPTP counter DR: fluorescent counter-screen in isolated mitochondria, dose response, counter-screen for MPTP inhibitor project, biochemical, fluorescence, uHTS hits; shares compounds with MPTP inh; isolated mitochondria counterscreen, fluorescence read-out; IC50, µM; 780 tested, 49% active; in the data active = IC50 below about 80 µM
Each line names hits and unclear results; the compound was inactive in the other large screens (follow-up assays come after a bar, where shown).

Cc1cc(NC(=O)CCSc2ccccc2)ccc1Br	MPTP inh 96.7 (no result: TAG inh) | MPTP counter 84.0
C(=C\c1nc(N2CCCC2)c2ccccc2n1)/c1ccccc1	MPTP inh 90 (no result: TAG inh) | MPTP counter 95
FC(F)Sc1ccc(NC(=S)NC2CCC(NC(=S)Nc3ccc(SC(F)F)cc3)CC2)cc1 (configuration not stated)	none
CCCNC(=S)Nc1ccccc1	none (no result: TAG inh)
CCCCN(CCCC)S(=O)(=O)c1ccc(NC(=O)c2ccc([N+](=O)[O-])cc2Cl)cc1	MPTP inh 94.7 (no result: TAG inh) | MPTP counter 95.9
COc1ccccc1CCNC(=O)C(=O)NCC1CCCN1S(=O)(=O)c1ccccc1 (configuration not stated)	none
FC(F)(F)c1nc(SCc2ccc(Cl)cc2Cl)n[nH]1	MPTP inh 63 | MPTP counter 90
CCOc1ccc2nc(SCC(=O)Nc3ccc4c(c3)OCO4)sc2c1	MPTP inh 75 (no result: TAG inh) | MPTP counter 69
CC(C)(C)NS(=O)(=O)c1ccc(NC(=O)C(Sc2ccccc2)c2ccccc2)cc1 (configuration not stated)	MPTP inh 65 (no result: TAG inh) | MPTP counter 73
Cc1ccc(NC(=S)Nc2ccc(C(C)C)cc2)cc1S(=O)(=O)N1CCCCCC1	MPTP inh 103.0 (no result: TAG inh) | MPTP counter 77.9
O=C(Nc1nnc(C(F)(F)F)s1)c1c(F)cccc1F	none (no result: TAG inh)
O=C(NCCCl)Nc1ccc(Cl)c([N+](=O)[O-])c1	MPTP inh 81 | MPTP counter 93
COc1ccc(-c2cc(C(=O)OCC(=O)N3CCOCC3)c3ccccc3n2)cc1	none
Cc1ccc(O)c(/C=N/NC(=O)c2[nH]ncc2Br)c1	none (no result: TAG inh)
Cc1cccc(NC(=O)c2sc(NC(=O)COc3ccccc3)c(C#N)c2C)c1C	none (no result: TAG inh)
O=C(/C=C/c1ccc(O)c(O)c1)c1ccccc1O	MPTP inh 73 | MPTP counter 63
CN(C)S(=O)(=O)c1ccc(C(=O)Nc2nc(-c3cc4ccccc4o3)cs2)cc1	MPTP inh 84.6 (no result: TAG inh) | MPTP counter 87.4
CC(NC(=S)NC1CCC(C(C)(C)C)CC1)c1ccccc1 (configuration not stated)	MPTP inh 55 | MPTP counter 87
Cc1cccc(SCC(=O)Nc2ccc3c(c2)OCCO3)c1	none
CCOC(=O)C(C)On1c(-c2ccc(Cl)cc2)nc2ccc([N+](=O)[O-])cc21 (configuration not stated)	MPTP inh 89.4 | MPTP counter 108.4
CCOC(=O)[C@]12CCC=C1N(Cc1cccc3ccccc13)C(=O)[C@H](CC(=O)NCCC(C)C)C2	none (no result: TAG inh)
CC1CCC(NC(=O)c2nc(Cn3ccc([N+](=O)[O-])n3)no2)CC1 (configuration not stated)	none (no result: TAG inh)
Clc1ccc(C(c2ccccc2Cl)C(Cl)Cl)cc1 (configuration not stated)	MPTP inh 61.1 | MPTP counter inactive | MPTP abs DR inactive | MPTP counter DR inactive
O=C(Nc1ccc(S(=O)(=O)N2CCOCC2)cc1)c1cc(-c2ccccc2O)n[nH]1	none
CNC(=O)CSc1ncnc2c1cnn2-c1ccccc1	none
CCNC(=O)C1CCCN(C(=O)c2cc(F)cc(F)c2)CC1 (configuration not stated)	none
CCc1ccc(-c2cc(C(=O)Nc3ccc(S(=O)(=O)NC(C)=O)cc3)c3ccccc3n2)cc1	none
C[n+]1c2n(c3ccccc31)N=C(c1cc(C(C)(C)C)c(O)c(C(C)(C)C)c1)CS2	MPTP inh 94 | MPTP counter 103
CC(OC(=O)c1ccc2ccccc2c1)C(=O)N(C)Cc1ccccc1 (configuration not stated)	none
CC(C)COc1ccc(C/C(N)=N/n2cnnc2)cc1	MPTP inh 66 (no result: TAG inh) | MPTP counter 54
COCCCN1C(=O)C(CC(=O)NCc2cccc3ccccc23)CC(C(=O)N(C)C)=C1C (configuration not stated)	none
CN(C)S(=O)(=O)c1cc(NC(=O)CSc2cccc[n+]2[O-])ccc1Cl	none
Cc1ccc(C(OCC(O)CNC(CO)C(O)c2ccc([N+](=O)[O-])cc2)c2ccccc2)cc1 (configuration not stated)	MPTP inh 85.4 (no result: TAG inh) | MPTP counter inactive | MPTP abs DR 17 | MPTP counter DR 62.1

Source: PubChem BioAssay
